In assay [1] the test system is Wnt5a (protein binding on small-molecule microarray). The assay is described as follows: Wnt5a binders on small-molecule microarray, primary screen, biophysical, 635/667 nm fluorescence (AID 1142).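 Also: fluorescence read at 667 nm with signal to noise per printed feature.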 The following applies: 635 nm fluorescence, higher = more signal.
Assay [2] is described as follows: cell viability in Huh7 cells, primary screen, cytotoxicity control for HCV replication inhibitor project, CellTiter-Glo luminescence, basal, 48 h (AID 1143).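 Also: Huh7 hepatoma cells carrying a hepatitis C replication reporter with no stimulus; test concentration not given here.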 Conditions: Huh7 HCV replicon, higher = more signal, called active from +8 up or from −8 down. Background: Cellular ATP, detected with luciferase, serves as a proxy for viable cell number.
The nature of assay [3]: P. aeruginosa biofilm formation inhibitors, primary screen, PAO1 strain, BacTiter-Glo luminescence, LB-PBS (AID 1144). The following applies: 12 h, higher = more signal.
The nature of assay [4]: CREB reporter modulators without forskolin, primary screen, cell-based, PC12, CRE-LacZ reporter, unstimulated (AID 1145). Conditions: no forskolin, luminescence, 4.5 h, higher = more signal, called active from +8 up or from −8 down.
The nature of assay [5]: CREB reporter modulators under forskolin, primary screen, cell-based, PC12, CRE-LacZ reporter, forskolin-stimulated (AID 1146).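 Also: PC12 cells with 6xCRE LacZ reporter stimulated by forskolin 10 µM; beta-galactosidase reporter signal reflecting CREB driven transcription.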 Conditions: luminescence, 4.5 h, higher = more signal, called active from +8 up or from −8 down.
In assay [6] the target is Streptavidin (Streptomyces avidinii) (UniProt P22629). The assay can be described thus: streptavidin binders on small-molecule microarray, primary screen, artefact control for SMM compound annotation, biophysical, 635/667 nm fluorescence (AID 1147).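 Also: signal reflects streptavidin binding to arrayed compounds as a control protein.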 The following applies: streptavidin binding, higher = more signal.
The nature of assay [7]: small-molecule binders of probe aInhba, primary screen, biochemical, small-molecule microarray, 635/667 nm fluorescence (AID 1148).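 Also: score merges 667nm spot fluorescence with signal-to-noise for antibody binding to printed compounds.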 The following applies: higher = more signal.
For assay [8], the target named is Torsin-1A (Homo sapiens) (UniProt O14656). The assay can be described thus: torsin A binders from cell lysate, primary screen, small-molecule microarray, wild-type, 635/667 nm (AID 1149). The following applies: COS7 hTOR1A-WT lysate, 635 nm fluorescence, higher = more signal.
The target is the same in assay [9]. The assay is described as follows: small-molecule binders of mutant TOR1A in lysate, primary screen, cell lysate, small-molecule microarray, COS7 lysate, 635/667 nm fluorescence (AID 1150).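 Also: score pools 667 nm emission and signal to noise measuring lysate protein binding.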 Conditions: COS7 hTOR1A mutant lysate, 635 nm fluorescence, higher = more signal.
Assay [10] concerns Sonic hedgehog protein (Shh). The assay is described as follows: small-molecule binders of Shh protein, primary screen, biochemical, small-molecule microarray, 635/667 nm fluorescence (AID 1151).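 Also: Shh protein binding to compounds spotted on small-molecule microarray slides; score combines spot fluorescence intensity with signal-to-noise across triplicate slides.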 Conditions: small-molecule microarray binding, 635 nm fluorescence; higher = more signal.
Assay [11] is described as follows: E. coli DRC41 culture turbidity changes, primary screen, E. coli filamentation inducer project, strain DRC41, OD650, 48 h (AID 1152).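 Also: E. coli MC1000 strain DRC41 lacking acrAB efflux pump and sulA.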 The following applies: E. coli DRC41 (acrAB sulA), higher = more signal, called active from +8 up or from −8 down.
Assay [12] is described as follows: small-molecule binders of probe aLefty1, primary screen, biochemical, small-molecule microarray, 635/667 nm fluorescence (AID 1153).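 Also: score merges spot fluorescence with signal-to-noise ratio from the scanned slide images.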 Conditions: higher = more signal.
The nature of assay [13]: PSAC antagonists in infected red cells, primary screen, cell-based, P. falciparum Indochina, OD700, 1 h (AID 1154). The following applies: P. falciparum Indochina infected RBC osmotic lysis, higher = more signal, called active from +8 up or from −8 down.
Assay [14] in a line: PSAC antagonists in infected red cells, primary screen, cell-based, P. falciparum Indochina, OD700, 2 h (AID 1155).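 Also: lysis reports solute entry through the parasite surface anion channel PSAC; channel blockers reduce lysis of infected cells.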 The following applies: P. falciparum Indochina infected erythrocytes, osmotic lysis OD700; higher = more signal, called active from +8 up or from −8 down.
Assay [15] is described as follows: osmotic lysis modulators in infected erythrocytes, primary screen, PSAC antagonist project, cell-based, P. falciparum Indochina, OD700, 3 h (AID 1156). The following applies: higher = more signal, called active from +8 up or from −8 down.
Assay [16] is described as follows: PSAC antagonists in infected red cells, primary screen, cell-based, P. falciparum Indochina, OD700, 18 h (AID 1157). The following applies: P. falciparum Indochina infected erythrocytes, osmotic lysis OD700, 18 h; higher = more signal, called active from +8 up or from −8 down.
The nature of assay [17]: modulators of S6 phosphorylation in cells, primary screen, cell-based, A549, cytoblot, luminescence, serum-stimulated (AID 1158).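 Also: serum-stimulated A549 lung adenocarcinoma cells; signal is phosphorylated S6 detected by cytoblot immunostaining with HRP secondary.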 Conditions: A549 phospho-S6 cytoblot, 5 h, higher = more signal.
Assay [18] has as its target NADPH oxidase 2 (Homo sapiens) (UniProt P04839). The assay can be described thus: NOX2-dependent H2O2 signal modulators, primary screen, NOX inhibitor project, cell-based, HEK293-NOX2, PMA-stimulated, Amplex Red fluorescence (AID 1159). Also: test concentration not given here. Conditions: 45 min, higher = more signal, called active from +8 up or from −8 down.
The target of assay [19] is NADPH oxidase 4 (Homo sapiens) (UniProt Q9NPH5). The assay is described as follows: NOX4-dependent H2O2 signal modulators, primary screen, NOX inhibitor project, cell-based, HEK293-NOX4, tetracycline-induced, Amplex Red fluorescence (AID 1160). The following applies: 45 min, higher = more signal, called active from +8 up or from −8 down.
The target in assay [20] is NADPH oxidase 5 (Homo sapiens) (UniProt Q96PH1). The assay is described as follows: NOX5-dependent H2O2 signal modulators, primary screen, NOX inhibitor project, cell-based, HEK293-NOX5, Amplex Red fluorescence (AID 1161). The following applies: HEK293-NOX5, ionomycin, 45 min, higher = more signal.

Experimental findings from PubChem BioAssay are described below.

Each structure is given as a SMILES string. Active and inactive are the calls of the source. Unless noted, no rule for the calls is given here.

NADPH oxidase 2 (Homo sapiens), sequence (P04839 whole entry, looked up): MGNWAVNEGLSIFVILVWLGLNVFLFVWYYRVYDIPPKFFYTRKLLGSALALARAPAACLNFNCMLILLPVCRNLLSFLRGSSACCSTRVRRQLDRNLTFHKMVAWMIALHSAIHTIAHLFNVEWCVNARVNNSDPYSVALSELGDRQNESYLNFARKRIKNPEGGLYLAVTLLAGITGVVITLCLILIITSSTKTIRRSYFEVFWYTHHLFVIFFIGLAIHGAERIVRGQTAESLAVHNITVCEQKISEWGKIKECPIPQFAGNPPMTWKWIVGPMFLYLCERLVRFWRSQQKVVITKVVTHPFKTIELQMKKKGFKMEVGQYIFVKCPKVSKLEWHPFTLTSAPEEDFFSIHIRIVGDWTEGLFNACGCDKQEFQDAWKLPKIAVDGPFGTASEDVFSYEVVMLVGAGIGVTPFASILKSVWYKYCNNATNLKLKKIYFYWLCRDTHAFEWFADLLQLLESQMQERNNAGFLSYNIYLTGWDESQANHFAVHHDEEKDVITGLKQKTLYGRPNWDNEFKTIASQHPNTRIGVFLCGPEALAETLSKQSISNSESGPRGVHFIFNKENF
NADPH oxidase 5 (Homo sapiens), sequence (Q96PH1 whole entry, looked up): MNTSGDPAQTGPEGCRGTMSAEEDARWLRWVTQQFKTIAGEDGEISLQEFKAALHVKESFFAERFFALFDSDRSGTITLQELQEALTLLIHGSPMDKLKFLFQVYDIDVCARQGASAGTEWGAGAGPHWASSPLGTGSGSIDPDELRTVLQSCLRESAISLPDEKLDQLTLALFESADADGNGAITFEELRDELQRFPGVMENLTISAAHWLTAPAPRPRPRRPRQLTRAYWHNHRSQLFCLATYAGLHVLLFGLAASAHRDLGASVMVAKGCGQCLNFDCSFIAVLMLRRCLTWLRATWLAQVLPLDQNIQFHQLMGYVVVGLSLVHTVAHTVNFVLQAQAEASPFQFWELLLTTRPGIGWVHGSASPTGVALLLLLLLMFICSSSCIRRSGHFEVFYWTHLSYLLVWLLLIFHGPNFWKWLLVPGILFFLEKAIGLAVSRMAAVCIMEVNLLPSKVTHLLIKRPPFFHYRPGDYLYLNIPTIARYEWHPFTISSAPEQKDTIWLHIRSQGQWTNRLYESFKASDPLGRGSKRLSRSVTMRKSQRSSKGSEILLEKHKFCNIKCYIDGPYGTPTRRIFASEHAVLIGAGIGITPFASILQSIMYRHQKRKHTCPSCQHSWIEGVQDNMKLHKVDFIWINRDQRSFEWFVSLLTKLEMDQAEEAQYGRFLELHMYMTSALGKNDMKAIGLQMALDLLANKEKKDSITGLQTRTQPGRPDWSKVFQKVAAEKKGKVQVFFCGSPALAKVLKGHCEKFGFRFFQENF
Streptavidin (Streptomyces avidinii), sequence (P22629 whole entry, looked up): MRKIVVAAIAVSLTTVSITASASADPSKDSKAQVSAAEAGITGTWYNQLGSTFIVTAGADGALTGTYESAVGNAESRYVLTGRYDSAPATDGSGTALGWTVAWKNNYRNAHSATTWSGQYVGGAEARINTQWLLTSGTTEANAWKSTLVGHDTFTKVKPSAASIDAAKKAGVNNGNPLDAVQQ
Torsin-1A (Homo sapiens), sequence (O14656 whole entry, looked up): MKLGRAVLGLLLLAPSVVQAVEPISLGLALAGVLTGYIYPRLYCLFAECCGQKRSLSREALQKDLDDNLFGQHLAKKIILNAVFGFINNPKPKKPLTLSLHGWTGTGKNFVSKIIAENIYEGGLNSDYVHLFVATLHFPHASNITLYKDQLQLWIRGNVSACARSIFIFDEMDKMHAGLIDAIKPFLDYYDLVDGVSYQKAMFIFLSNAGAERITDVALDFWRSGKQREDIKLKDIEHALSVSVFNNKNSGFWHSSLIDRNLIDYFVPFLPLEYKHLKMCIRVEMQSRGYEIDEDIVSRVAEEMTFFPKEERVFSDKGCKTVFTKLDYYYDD
NADPH oxidase 4 (Homo sapiens), sequence (Q9NPH5 whole entry, looked up): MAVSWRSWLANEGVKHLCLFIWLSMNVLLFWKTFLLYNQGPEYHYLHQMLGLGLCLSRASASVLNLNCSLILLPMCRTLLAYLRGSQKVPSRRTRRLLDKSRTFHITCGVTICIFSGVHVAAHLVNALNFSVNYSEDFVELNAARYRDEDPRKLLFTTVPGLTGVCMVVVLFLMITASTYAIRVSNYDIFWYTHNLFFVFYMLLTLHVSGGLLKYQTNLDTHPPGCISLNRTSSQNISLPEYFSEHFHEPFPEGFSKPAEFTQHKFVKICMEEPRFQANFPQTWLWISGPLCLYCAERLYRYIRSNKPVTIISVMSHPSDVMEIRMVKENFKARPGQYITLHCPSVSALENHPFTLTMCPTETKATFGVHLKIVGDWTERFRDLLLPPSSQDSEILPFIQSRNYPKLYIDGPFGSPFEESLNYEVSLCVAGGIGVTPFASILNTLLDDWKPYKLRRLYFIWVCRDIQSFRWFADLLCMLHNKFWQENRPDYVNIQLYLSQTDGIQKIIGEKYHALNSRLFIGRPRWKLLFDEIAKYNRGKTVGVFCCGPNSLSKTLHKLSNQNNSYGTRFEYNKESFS

On to `CC(=O)NCCCC[C@@H]1NC(=O)[C@H]2C[C@@H](C(=O)NCCCC[N+](C)(C)C)[C@@H](c3cccc(OCCO)c3)N2C1=O`, for which the composite z-score is 0.975 in assay [1]; -0.296 in assay [6]; 0.0031 in assay [7]; 1.07 with Torsin-1A (Homo sapiens) [8]; 2.34 in the assay with Torsin-1A (Homo sapiens) [9]; 2.18 in [10]. The composite z-score in assay [12] was found to be 0.165. The z-score in [2] is -1.62 (inactive); in assay [3], 0.481 (inactive); in assay [4], -0.667 (inactive); in assay [5], 0.451 (inactive); in assay [11] it was 0.485 (inactive); in [13], 2.46 (inactive). In addition, the z-score in assay [14] was 0.331 (inactive); in assay [15], -1.58 (inactive); in assay [16], 0.374 (inactive); in assay [17] it was -0.611; in assay [18], -1.23 (inactive); in [19], -0.477 (inactive). In [20], this compound registered a z-score of -1.08.
As to `COc1ccc(CN(C2=CC[C@@]3(C(N)=O)C(=O)C(Cl)=C(Cl)C(=O)[C@@]3(C#N)C2)S(=O)(=O)c2ccc(Br)cc2)cc1`, the composite z-score is -0.0312 in [1]; 0.62 in assay [6]; -0.0006 in assay [7]; 0.385 with Torsin-1A (Homo sapiens) [8]; 0.448 in the assay with Torsin-1A (Homo sapiens) [9]; -0.245 in assay [10]. In assay [12], this compound returned a composite z-score of -0.0042. For the same compound, the z-score is -3.6 (inactive) in assay [2]; -0.897 (inactive) in assay [3]; 33.6 (active) in [4]; 119 (active) in assay [5]; 1.3 (inactive) in [11]; 5.11 (inactive) in assay [13]. Further, the z-score was -1.24 (inactive) in [14]; -1.94 (inactive) in assay [15]; -2.3 (inactive) in assay [16]; 0.881 in assay [17]; 1.76 (inactive) in [18]; -0.275 (inactive) in assay [19]. In assay [20], this compound returned a z-score of 0.362.
`COCCOC(=O)N1C(=O)[C@@]2(c3cc(C#CC4=CCCCC4)ccc31)[C@H](c1ccc(OCCO)cc1)N1[C@H](c3ccccc3)[C@H](c3ccccc3)OC(=O)[C@H]1[C@@H]2C(=O)NC[C@H](O)c1ccccc1`: the composite z-score in [1] is 0.552; in assay [6], 0.785; in assay [7] it was 0.801; with Torsin-1A (Homo sapiens) [8] it was 0.818; with Torsin-1A (Homo sapiens) [9], 0.51; in [10] it was 1.85. This compound returned a composite z-score in assay [12] of 1.43. For the same compound, the z-score in [2] was -2.18 (inactive); in [3] it was 0.698 (inactive); in [4], 0.354 (inactive); in assay [5] it was -0.224 (inactive); in assay [11], -0.149 (inactive); in [13], 2.35 (inactive). Also, the z-score in assay [14] was 1.31 (inactive); in assay [15] it was -0.352 (inactive); in assay [16] it was 0.482 (inactive); in assay [17] it was 0.245; in [18] it was 1.36 (inactive); in assay [19], 0.849 (inactive). In addition, the z-score in assay [20] is 1.44.
In the case of `COCCOC(=O)N1C(=O)[C@@]2(c3cc(C#Cc4ccc(OC)cc4)ccc31)[C@H](C(=O)Nc1nc3ccccc3s1)[C@H]1C(=O)O[C@H](c3ccccc3)[C@H](c3ccccc3)N1[C@@H]2c1ccc(OCCO)cc1`, the composite z-score in assay [1] is 0.755; in [6], 1.12; in assay [7] it was 0.246; with Torsin-1A (Homo sapiens) [8], -0.129; in the assay with Torsin-1A (Homo sapiens) [9] it was 0.337; in assay [10], 1.84. The composite z-score in assay [12] turned out to be 0.0524. The z-score in assay [2] was -1.12 (inactive); in assay [3], 0.133 (inactive); in assay [4], 0.757 (inactive); in assay [5], 0.442 (inactive); in [11] it was -0.221 (inactive); in assay [13], 6.99 (inactive). Further, the z-score in assay [14] was 3.22 (inactive); in assay [15], 1.26 (inactive); in assay [16] it was 2.25 (inactive); in assay [17], -0.45; in assay [18], 2.03 (inactive); in assay [19] it was -1.07 (inactive). In assay [20], this compound came in with a z-score of 0.518.
